Inconclusive results are not listed. Unmarked numbers belong to inactive results. The call rests on the fitted dose curve; in most records, active means well fitted curve in the direction sought with a large enough effect in the signal ratio, with a control signal flat (not every such curve was filed as active); inconclusive means small, poorly fitted or top-dose-only effect, or effect the other way, or a change in a side signal; inactive means no such curve, though single readings can be large or run the other way; the % refers to the signal ratio.
target: Tyrosine-protein phosphatase non-receptor type substrate 1 (Homo sapiens) + Leukocyte surface antigen CD47 (Homo sapiens) (UniProt P78324+Q08722); experiment: CD47-SIRPalpha protein protein interaction - LANCE assay qHTS validation (AID 1347057); details: Recombinant CD47-His / biotin-SIRPalpha, TR-FRET ratio; series mostly up to 38.3 µM; activity change, negative = inhibition: at the top concentration; further: 0% is about no effect
Procedure, shortened: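 Inhibition of soluble CD47/SIRPalpha ectodomain association by titrated compounds, measured as 665/615 nm time-resolved FRET ratio after sequential 30 min room-temperature incubations.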

Sequence of Tyrosine-protein phosphatase non-receptor type substrate 1 (Homo sapiens) + Leukocyte surface antigen CD47 (Homo sapiens) (P78324 whole entry, looked up, the tested form may be a part): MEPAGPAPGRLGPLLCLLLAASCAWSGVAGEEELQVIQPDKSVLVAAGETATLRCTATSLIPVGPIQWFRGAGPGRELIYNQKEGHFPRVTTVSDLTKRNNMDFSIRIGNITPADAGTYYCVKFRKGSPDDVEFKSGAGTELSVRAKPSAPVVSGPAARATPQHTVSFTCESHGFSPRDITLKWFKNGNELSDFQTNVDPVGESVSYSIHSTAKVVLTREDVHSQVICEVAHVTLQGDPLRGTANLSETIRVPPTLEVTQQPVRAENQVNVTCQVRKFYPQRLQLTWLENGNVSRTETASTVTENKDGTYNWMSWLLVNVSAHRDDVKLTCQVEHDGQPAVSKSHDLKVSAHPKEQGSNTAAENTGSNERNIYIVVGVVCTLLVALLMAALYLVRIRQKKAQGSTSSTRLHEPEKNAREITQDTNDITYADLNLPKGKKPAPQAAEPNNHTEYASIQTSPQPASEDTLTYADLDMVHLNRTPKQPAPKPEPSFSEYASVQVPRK
Sequence of Tyrosine-protein phosphatase non-receptor type substrate 1 (Homo sapiens) + Leukocyte surface antigen CD47 (Homo sapiens) (Q08722 whole entry, looked up, the tested form may be a part): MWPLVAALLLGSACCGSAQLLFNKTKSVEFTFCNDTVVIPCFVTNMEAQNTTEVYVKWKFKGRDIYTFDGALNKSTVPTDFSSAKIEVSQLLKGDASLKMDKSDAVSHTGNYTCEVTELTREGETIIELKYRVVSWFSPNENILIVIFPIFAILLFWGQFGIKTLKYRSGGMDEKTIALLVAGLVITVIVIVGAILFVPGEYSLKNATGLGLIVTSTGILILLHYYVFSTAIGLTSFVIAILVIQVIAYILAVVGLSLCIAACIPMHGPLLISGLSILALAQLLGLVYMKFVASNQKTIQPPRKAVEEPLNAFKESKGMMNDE

Compound	activity change, negative = inhibition [%]
Cc1cc(NC(=O)Nc2ccc3c(ccn3C)c2)sn1	3.19
COc1ccc2c(c1)CCC1C2CC[C@@]2(C)C1CC[C@@H]2NCCCCCCN1C(=O)CCC1=O (stereo not given in full)	2.32
C[N+](C)(C)CCOP(=O)(O)OP(=O)([O-])OC[C@H]1O[C@@H](n2ccc(N)nc2=O)[C@H](O)[C@@H]1O	1.45
CCN(CC)c1ncnc2c1ncn2[C@@H]1O[C@H](COP(=O)(O)OP(=O)(O)C(Br)(Br)P(=O)(O)O)[C@@H](O)[C@H]1O	1.14
CC(C)CC(NP(=O)(O)O[C@@H]1O[C@@H](C)[C@H](O)[C@@H](O)[C@H]1O)C(=O)NC(Cc1c[nH]c2ccccc12)C(=O)O (stereo not given in full)	-0.967
C=CC(C)=C[C@@]1(C)SC(=O)C(C)=C1O	0.409
CNC(=O)[C@H]1O[C@@H](n2cnc3c(NCc4cccc(I)c4)ncnc32)[C@H](O)[C@@H]1O	-0.127
CCCCCCCC/C=C\CCCCCCCC(=O)NCCO	-0.835
COC(=O)c1c(C)[nH]c(C)c1C(=O)c1ccccc1Cc1ccccc1	-0.461
CC(C)NC[C@@H](O)c1ccc(O)c(O)c1	0.843
NCCCCCCCCCCN	-0.308
CC(C)(C=O)Cc1cc(C(C)(C)C)c(O)c(C(C)(C)C)c1	0.879
COc1cccc(C(=O)NCCN2CCN(c3ccc(Cl)cc3)CC2)c1	-0.389
NC(=O)C1=CN(C2OC(COP(=O)(O)OP(=O)(O)OC[C@H]3O[C@@H](n4cnc5c(N)ncnc54)[C@H](OP(=O)(O)O)[C@@H]3O)C(O)C2O)C=CC1 (stereo not given in full)	-0.182
COc1cc(SC)ccc1C(=O)N1CCC(Cc2ccccc2)CC1	-3.17
CC1CN(S(=O)(=O)c2cccc3cnccc23)CCN1 (stereo not given)	2.06
C[C@@H](CN1CCC(Cc2ccccc2)CC1)[C@@H](O)c1ccc(O)cc1	0.308
CC1(C)CCC=[N+]1[O-]	0.0197
OC[C@H]1O[C@@H](n2cnc3c(NC4CCCC4)ncnc32)[C@H](O)[C@@H]1O	-0.572
COc1cc(C(O)CO)ccc1OS(=O)(=O)O (stereo not given)	-0.044
CC(=O)N[C@H](C(=O)O)C(C)(C)SN=O	0.528
OC[C@H]1O[C@@H](n2cnc3c(NC4CCCCC4)ncnc32)[C@H](O)[C@@H]1O	0.12
NCCCS(=O)(=O)O	-0.264
O=C1/C(=C/c2ccsc2)CC/C1=C\c1cccs1	-0.193
NC(N)=NC(=O)c1nc(Cl)c(N2CCCCCC2)nc1N	1.91

— PubChem BioAssay (NCATS)
